# Biological target: Focal adhesion kinase 1 (Homo sapiens) (UniProt Q05397)
# Assay: PTK2 protein binding on printed compound slides – biochemical, small-molecule microarray, 635/667 nm fluorescence, BSA, DTT, primary screen (AID 1130);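 note: composite of spot emission at 667 nm and signal to noise over triplicate slides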
# Settings: 635 nm fluorescence, higher = more signal
# Chain of Focal adhesion kinase 1 (Homo sapiens) (Q05397 whole entry, looked up): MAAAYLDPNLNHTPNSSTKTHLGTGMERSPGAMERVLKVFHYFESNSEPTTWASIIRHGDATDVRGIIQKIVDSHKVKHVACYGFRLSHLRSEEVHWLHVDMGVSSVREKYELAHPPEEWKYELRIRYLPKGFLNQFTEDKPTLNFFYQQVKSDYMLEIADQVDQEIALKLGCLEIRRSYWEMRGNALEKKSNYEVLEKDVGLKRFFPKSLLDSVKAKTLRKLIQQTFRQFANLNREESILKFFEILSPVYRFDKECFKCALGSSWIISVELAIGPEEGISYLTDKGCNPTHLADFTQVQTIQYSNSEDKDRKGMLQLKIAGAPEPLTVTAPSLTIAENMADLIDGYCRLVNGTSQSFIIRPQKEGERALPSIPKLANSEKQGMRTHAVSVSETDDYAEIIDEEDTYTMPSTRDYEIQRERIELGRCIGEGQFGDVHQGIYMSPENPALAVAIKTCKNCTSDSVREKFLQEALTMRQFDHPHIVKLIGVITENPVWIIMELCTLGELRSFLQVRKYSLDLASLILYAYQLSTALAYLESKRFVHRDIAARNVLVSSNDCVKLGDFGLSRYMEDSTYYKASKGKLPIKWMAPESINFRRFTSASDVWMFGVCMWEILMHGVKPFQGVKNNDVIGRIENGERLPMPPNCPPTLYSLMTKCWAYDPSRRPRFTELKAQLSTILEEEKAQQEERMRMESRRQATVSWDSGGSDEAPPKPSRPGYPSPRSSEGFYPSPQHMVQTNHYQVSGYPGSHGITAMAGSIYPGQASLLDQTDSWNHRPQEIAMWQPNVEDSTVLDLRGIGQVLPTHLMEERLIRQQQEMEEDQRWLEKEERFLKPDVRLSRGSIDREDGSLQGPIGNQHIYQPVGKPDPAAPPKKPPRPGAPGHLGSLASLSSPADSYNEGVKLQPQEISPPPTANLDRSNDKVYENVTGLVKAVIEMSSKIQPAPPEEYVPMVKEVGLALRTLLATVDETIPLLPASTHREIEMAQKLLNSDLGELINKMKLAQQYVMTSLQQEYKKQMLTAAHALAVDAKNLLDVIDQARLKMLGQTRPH
row,SMILES,composite z-score
1,COCCCNC(=O)[C@@H]1c2ccccc2C(=O)N(C2Cc3ccccc3C2)[C@H]1c1ccc(CO)cc1,0.407
2,COc1ccc([Si](C)(C)[C@H]2[C@H](CCO)O[C@@]3(C(=O)N(Cc4ccccc4)c4ccc(N5CCOC5=O)cc43)[C@@H]2C)cc1,0.0096
3,C[C@@]12COC[C@]13C=C(Br)[C@H](C2)[C@@]1(CO1)C3=O,-0.306
4,Nc1cc(Br)ccc1C(=O)O,0.5
5,COC(=O)[C@@]1(Cc2ccccc2)[C@H]2c3cc(C(=O)N(C)C)n(CCn4cc([N+](=O)[O-])nc4C)c3C[C@H]2CN1C(=O)c1ccccc1,1.39
6,C=C(/C(=C/C[C@@H](OC(C)=O)c1ccc(CO)o1)c1cc(C(=O)OC)ccc1OC)C(C)C,0.571
7,CC(C)C(=C=CC[C@H](O)c1cccc(OCCO)c1)CCO,0.107
8,C=CCN1C(=O)[C@]2(O[C@H](CCO)[C@@H]([Si](C)(C)c3ccc(OC)cc3)[C@@H]2C)c2cc(NC(=O)c3ccc(OC)cc3)ccc21,0.241
9,CC(=O)NCCCC[C@@H]1NC(=O)[C@@H]2C[C@H](C(=O)NCCCCCCN)[C@H](c3cccc(OCCO)c3)N2C1=O,0.367
10,CN(C)CCCCNC(=O)[C@H]1C[C@H]2C(=O)N[C@@H](CCCC[N+](C)(C)C)C(=O)N2[C@H]1c1ccc(O)cc1,-0.294
11,CC(C)N1CC=CC23O[C@@H]4/C=C\CCCOC(=O)C4[C@H]2C(=O)N(CCCCCCO)[C@@H]3C1=O (stereo not given in full),0.0835
12,O=C(CS)NCCCCCCNC(=O)[C@@H]1C[C@@H]2C(=O)NCC(=O)N2[C@@H]1c1ccc(O)cc1,0.0509
13,COc1ccc([Si](C)(C)[C@H]2[C@H](CCO)O[C@@]3(C(=O)N(Cc4ccccc4)c4ccc(N5C(=O)c6ccccc6Oc6ccccc65)cc43)[C@@H]2C)cc1,-0.21
14,NC(=O)[C@H]1[C@@H]2C(=O)O[C@@H](c3ccccc3)[C@@H](c3ccccc3)N2[C@@H](c2ccc(O)cc2)[C@]12C(=O)Nc1ccccc12,-0.91
15,[N-]=[N+]=NCc1ccccc1[C@@H]1OC(c2ccc(OCCCO)cc2)=N[C@]1(Cc1ccccc1)C(=O)NCCN1CCOCC1,0.533
16,O=C1C2C=CC(C(O)c3ccc4c(c3)OCO4)N(Nc3ccccc3)C2C(=O)N1c1ccccc1 (stereo not given),0.617
17,O=C(CS)NCCCCCNC(=O)[C@@H]1C[C@@H]2C(=O)N[C@@H](Cc3ccccc3)C(=O)N2[C@@H]1c1cccc(OCCO)c1,0.334
18,NCCCCCNC(=O)[C@@H]1C[C@@H]2C(=O)N3CCC[C@H]3C(=O)N2[C@@H]1c1ccc(O)cc1,0.139

row,SMILES,composite z-score
1,COc1cc(NN2C(C(O)c3ccccc3)C=CC3C(=O)N(C)C(=O)C32)cc(OC)c1OC (stereo not given),0.681
2,CC=CC(O)C1C=CC2C(=O)NC(=O)C2N1Nc1ccccn1 (stereo not given),0.381
3,COCCOC(=O)N1C(=O)[C@@]2(c3ccccc31)[C@H](c1ccccc1OCCO)N1[C@H](c3ccccc3)[C@H](c3ccccc3)OC(=O)[C@H]1[C@@H]2C(N)=O,0.502
4,COc1cc(NN2C(C(O)c3ccc(I)cc3)C=CC3C(=O)N(c4ccccc4)C(=O)C32)cc(OC)c1OC (stereo not given),0.522
5,[N-]=[N+]=NCc1ccccc1[C@@H]1OC(c2ccc(OCCCO)cc2)=N[C@]1(Cc1ccccc1N=[N+]=[N-])C(=O)NCCN1CCOCC1,0.535
6,C=C(/C(=C/C[C@H](OC(=O)c1ccncc1)c1ccccc1OCCO)c1cnc2ccccc2c1)C(C)C,0.374
7,C=CCNC(=O)[C@@H]1[C@H]2C(=O)O[C@H](c3ccccc3)[C@H](c3ccccc3)N2[C@H](c2ccc(OCCO)cc2)[C@@]12C(=O)N(C(=O)OCCOC)c1ccc(C#CCCO)cc12,1.12
8,C=C[C@H](C)[C@H](OC(=O)Nc1ccc(OC)cc1)c1ccc(OCCO)cc1,0.0457
9,COc1ccc(C#Cc2ccc3c(c2)[C@]2(C(=O)N3)[C@H](C(=O)N3CCCCCCC3)[C@H]3C(=O)O[C@H](c4ccccc4)[C@H](c4ccccc4)N3[C@@H]2c2ccc(O)cc2)cc1,0.127
10,NCCCCCNC(=O)[C@H]1C[C@H]2C(=O)N[C@@H](Cc3ccccc3)C(=O)N2[C@H]1c1ccc(O)cc1,-0.506
11,CC(C)c1ccc(NN2C(C(O)Cc3ccccc3)C=CC3C(=O)N(c4ccccc4)C(=O)C32)cc1 (stereo not given),1.16
12,Cc1ccc(S[C@]2(C(=O)NCc3ccccc3)CC(=O)N(Cc3cc(C(F)(F)F)cc(C(F)(F)F)c3)[C@@H]2c2ccc(CO)cc2I)cc1,0.438
13,COCCCNC(=O)[C@@]1(c2ccc([N+](=O)[O-])cc2)CC(=O)N(C(C)C)[C@@H]1c1ccc(CO)cc1,0.756
14,CN1C(=O)C2C=CC(C(O)c3ccc(I)cc3)N(Nc3ccccc3)C2C1=O (stereo not given),-0.161
15,CCOC(=O)C1=C[C@@H](c2ccccc2)N(S(=O)(=O)c2ccc(C)cc2)[C@H]1c1ccccc1,0.681
16,CC1CC/C=C\[C@H]2OC34C=CCN(C(C)(C)C)C(=O)[C@H]3N(C(CO)C(C)C)C(=O)[C@@H]4C2C(=O)O1 (stereo not given in full),0.102
17,COC(=O)[C@@]1(Cc2ccc(F)cc2)[C@H]2c3cc(C(=O)N4CCCC4)n(CC4CC4)c3C[C@H]2CN1C(=O)c1ccccc1,0.467
